Results on five molecules are retold here after PubChem BioAssay (EPA / NIEHS).

By AC50 is commonly meant the concentration giving half of the maximal activity seen.

Details in all cases: mRNA level, 48 h; actives raise or lower the signal
Read-out in experiment [1]: Lipoprotein lipase (LPL), LPL (gene 4023)
Description: LTEA_HepaRG_LPL: Life Technologies and Expression Analysis (LTEA) Assay for Lipoprotein lipase (LPL) using HepaRG (AID 2283515). The essentials: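 Read-out is LPL transcript level by qRT-PCR, normalized to three housekeeping genes and fitted bidirectionally against the DMSO control. Human HepaRG cells received chemicals for 48 h at up to 100 uM.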

Read-out in experiment [2]: MicroRNA 122 (MIR122), gene 406906
Description: LTEA_HepaRG_MIR122: Life Technologies and Expression Analysis (LTEA) Assay for MicroRNA 122 (MIR122) using HepaRG (AID 2283516). Note: the transcript read is the microRNA miR-122. The essentials: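 HepaRG, 48 h exposure, 8-pt half-log from 100 uM, 0.5% DMSO; TaqMan qRT-PCR; bidirectional fit vs DMSO.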

Read-out in experiment [3]: MYC, MYC (gene 4609)
The experiment in a line: LTEA_HepaRG_MYC: Life Technologies and Expression Analysis (LTEA) Assay for MYC using HepaRG (AID 2283518). The essentials: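 Differentiated human HepaRG cells, plated 48 h then switched to serum-free induction medium, were exposed in duplicate for 48 h to 8-point half-log series up to 100 uM in 0.5% DMSO. MYC mRNA measured by qRT-PCR, normalized to ACTB/GAPDH/POLR2A.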

Read-out in experiment [4]: matrix metalloproteinase-3 (MMP3), MMP3 (gene 4314)
Description: LTEA_HepaRG_MMP3: Life Technologies and Expression Analysis (LTEA) Assay for matrix metalloproteinase-3 (MMP3) using HepaRG (AID 2283519). The essentials:
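HepaRG, human; 48 h dosing, 8 conc. (max 100 uM, half-log), duplicate, 0.5% DMSO. Readout: MMP3 transcript by Fluidigm TaqMan qRT-PCR, ACTB/GAPDH/POLR2A-normalised. Gain or loss fitted vs DMSO.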

Read-out in experiment [5]: Paternally Expressed 10 (PEG10), PEG10 (gene 23089)
Description: LTEA_HepaRG_PEG10: Life Technologies and Expression Analysis (LTEA) Assay for Paternally Expressed 10 (PEG10) using HepaRG (AID 2283520).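 For AC50: PEG10 transcript by qRT-PCR normalised to ACTB GAPDH and POLR2A.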 The essentials:
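Chemicals tested on HepaRG cells for 48 h, highest concentration 100 uM. PEG10 expression assessed by qRT-PCR relative to DMSO control.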

Read-out in experiment [6]: Protein phosphatase 2A (PPP2R4), PTPA (gene 5524)
The experiment in a line: LTEA_HepaRG_PPP2R4: Life Technologies and Expression Analysis (LTEA) Assay for Protein phosphatase 2A (PPP2R4) using HepaRG (AID 2283522). The essentials:
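Gene-expression endpoint in HepaRG hepatic cells: 48 h treatment across eight half-log concentrations up to 100 uM in 0.5% DMSO. PPP2R4 mRNA by qRT-PCR, normalized to three endogenous control genes.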

Read-out in experiment [7]: solute carrier (SLC22A1), SLC22A1 (gene 6580)
Description: LTEA_HepaRG_SLC22A1: Life Technologies and Expression Analysis (LTEA) Assay for solute carrier (SLC22A1) using HepaRG (AID 2283524). The essentials: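 HepaRG (human liver line), 48 h dosing in serum-free induction medium; 8 conc., half-log down from 100 uM, 0.5% DMSO vehicle, duplicates. Endpoint: SLC22A1 mRNA, qRT-PCR, housekeeping-normalized; gain/loss fit vs DMSO.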

Read-out in experiment [8]: Pyruvate Dehydrogenase Kinase 4 (PDK4), PDK4 (gene 5166)
The experiment in a line: LTEA_HepaRG_PDK4: Life Technologies and Expression Analysis (LTEA) Assay for Pyruvate Dehydrogenase Kinase 4 (PDK4) using HepaRG (AID 2283525). The essentials:
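In this multiplexed human HepaRG expression assay, cells are treated 48 h with test chemicals across an eight-point range starting at 100 uM. PDK4 mRNA changes, normalized to ACTB/GAPDH/POLR2A, are fitted in both directions relative to vehicle.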

Read-out in experiment [9]: NAD(P)H dehydrogenase [quinone] 1 (NQO1), NQO1 (gene 1728)
Description: LTEA_HepaRG_NQO1: Life Technologies and Expression Analysis (LTEA) Assay for NAD(P)H dehydrogenase [quinone] 1 (NQO1) using HepaRG (AID 2283526). An outline of the steps:
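Human HepaRG hepatic cells received chemicals for 48 h in serum-free induction medium with 0.5% DMSO, up to 100 uM. Expression was assessed by TaqMan qRT-PCR against housekeeping controls and fitted bidirectionally against DMSO.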

Read-out in experiment [10]: Nuclear factor erythroid 2-related factor 2 (Homo sapiens) (UniProt Q16236)
Description: LTEA_HepaRG_NFE2L2: Life Technologies and Expression Analysis (LTEA) Assay for Nuclear factor erythroid 2-related factor 2 (NFE2L2) Transcription Factor using HepaRG (AID 2283527).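 Note: TaqMan qRT-PCR transcript level normalised to ACTB GAPDH and POLR2A housekeeping genes.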 The essentials: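 Transcript level of NFE2L2 is the read-out, measured by microfluidic TaqMan qRT-PCR and normalized to three housekeeping genes. Human HepaRG cultures received test chemical for 48 h at up to 100 uM in half-log steps. Gain or loss of signal is fitted relative to 0.5% DMSO.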

Read-out in experiment [11]: succinate dehydrogenase complex iron sulfur subunit B (SDHB), SDHB (gene 6390)
Description: LTEA_HepaRG_SDHB: Life Technologies and Expression Analysis (LTEA) Assay for succinate dehydrogenase complex iron sulfur subunit B (SDHB) using HepaRG (AID 2283528). An outline of the steps: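 HepaRG, 48 h exposure, 8-pt half-log series from 100 uM in 0.5% DMSO, duplicates. Readout: SDHB mRNA by Fluidigm qRT-PCR vs housekeeping genes; bidirectional fit relative to DMSO.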

Read-out in experiment [12]: Signal transducer and activator of transcription 3 (Homo sapiens) (UniProt P40763)
The experiment in a line: LTEA_HepaRG_STAT3: Life Technologies and Expression Analysis (LTEA) Assay for Signal transducer and activator of transcription (STAT3) using HepaRG (AID 2283529). An outline of the steps:
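Read-out is STAT3 mRNA level by qRT-PCR, normalized to three housekeeping genes, in human HepaRG liver cells treated for 48 h. Concentrations ran from 100 uM downward in half-log steps; curves were fitted for gain or loss relative to 0.5% DMSO.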

Read-out in experiment [13]: solute carrier (SLCO1B1), SLCO1B1 (gene 10599)
The experiment in a line: LTEA_HepaRG_SLCO1B1: Life Technologies and Expression Analysis (LTEA) Assay for solute carrier (SLCO1B1) using HepaRG (AID 2283530). The essentials: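 Differentiated human HepaRG cells, plated 48 h, switched to serum-free induction medium and exposed in duplicate for 48 h to 8 half-log concentrations (top 100 uM) in 0.5% DMSO. SLCO1B1 mRNA by TaqMan qRT-PCR, normalized to ACTB/GAPDH/POLR2A.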

Read-out in experiment [14]: sulfotransferase 2A1 (SULT2A1), SULT2A1 (gene 6822)
Description: LTEA_HepaRG_SULT2A1: Life Technologies and Expression Analysis (LTEA) Assay for sulfotransferase 2A1 (SULT2A1) using HepaRG (AID 2283531). The essentials: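 Differentiated human HepaRG cells in serum-free induction medium were exposed for 48 h to eight half-log concentrations (top 100 uM, 0.5% DMSO). SULT2A1 mRNA was measured by qRT-PCR, normalized to ACTB, GAPDH and POLR2A, and fitted bidirectionally against DMSO.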

Read-out in experiment [15]: Transforming Growth Factor (TGFB1), TGFB1 (gene 7040)
The experiment in a line: LTEA_HepaRG_TGFB1: Life Technologies and Expression Analysis (LTEA) Assay for Transforming Growth Factor (TGFB1) Transporter using HepaRG (AID 2283533). An outline of the steps: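 Differentiated human HepaRG cells in serum-free induction medium were exposed in duplicate for 48 h to eight concentrations (top 100 uM, half-log steps, 0.5% DMSO). TGFB1 mRNA was quantified by qRT-PCR, normalized to ACTB, GAPDH, POLR2A, and fitted bidirectionally against DMSO.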

Read-out in experiment [16]: TIMP1, TIMP1 (gene 7076)
The experiment in a line: LTEA_HepaRG_TIMP1: Life Technologies and Expression Analysis (LTEA) Assay for TIMP1 using HepaRG (AID 2283534).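 Note: TaqMan qRT-PCR signal normalized to ACTB GAPDH and POLR2A housekeeping genes.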 The essentials:
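Differentiated human HepaRG cells in serum-free induction medium were exposed 48 h to chemicals (8 half-log concentrations, top 100 uM, 0.5% DMSO). TIMP1 mRNA was quantified by TaqMan qRT-PCR, normalized to ACTB/GAPDH/POLR2A; bidirectional fit versus DMSO.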

Read-out in experiment [17]: Phosphatase and tensin (PTEN), PTEN (gene 5728)
Description: LTEA_HepaRG_PTEN: Life Technologies and Expression Analysis (LTEA) Assay for Phosphatase and tensin (PTEN) using HepaRG (AID 2283523). An outline of the steps:
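Read-out is PTEN transcript level by multiplexed TaqMan qRT-PCR after 48 h chemical treatment of human HepaRG cultures in serum-free induction medium. Concentrations spanned 100 uM downward in half-log steps, 0.5% DMSO throughout; activity fitted in both directions against vehicle.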

Read-out in experiment [18]: Transforming Growth Factor (TGFA), TGFA (gene 7039)
Description: LTEA_HepaRG_TGFA: Life Technologies and Expression Analysis (LTEA) Assay for Transforming Growth Factor (TGFA) using HepaRG (AID 2283532). The essentials:
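HepaRG (human liver line), 48 h exposure, 8 conc. half-log down from 100 uM, 0.5% DMSO vehicle, duplicates; serum-free induction medium. TGFA mRNA by TaqMan qRT-PCR, ACTB/GAPDH/POLR2A normalization; gain/loss fit vs DMSO.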

Active and inactive are the calls of the source. Rule for the calls: active = hit-call score of the fitted dose curve at least 0.9, where 1 is the maximum; inactive = score below 0.9.

Sequence of Nuclear factor erythroid 2-related factor 2 (Homo sapiens) (Q16236 whole entry, looked up): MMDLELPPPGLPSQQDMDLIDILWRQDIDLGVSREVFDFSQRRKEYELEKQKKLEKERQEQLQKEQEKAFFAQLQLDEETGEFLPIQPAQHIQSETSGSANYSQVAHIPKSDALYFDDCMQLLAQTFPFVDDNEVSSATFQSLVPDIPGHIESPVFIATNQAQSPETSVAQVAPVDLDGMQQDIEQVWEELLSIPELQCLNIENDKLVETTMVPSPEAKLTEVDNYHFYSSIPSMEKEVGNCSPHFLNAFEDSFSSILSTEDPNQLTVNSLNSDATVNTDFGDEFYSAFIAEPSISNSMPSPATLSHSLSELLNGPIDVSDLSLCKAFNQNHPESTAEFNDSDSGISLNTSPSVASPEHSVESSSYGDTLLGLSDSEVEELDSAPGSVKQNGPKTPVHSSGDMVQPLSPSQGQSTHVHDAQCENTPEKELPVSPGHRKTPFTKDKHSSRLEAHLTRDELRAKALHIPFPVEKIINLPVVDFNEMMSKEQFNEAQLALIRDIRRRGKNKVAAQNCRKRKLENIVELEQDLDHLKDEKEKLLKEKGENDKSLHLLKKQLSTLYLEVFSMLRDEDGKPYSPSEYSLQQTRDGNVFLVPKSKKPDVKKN
Sequence of Signal transducer and activator of transcription 3 (Homo sapiens) (P40763 whole entry, looked up): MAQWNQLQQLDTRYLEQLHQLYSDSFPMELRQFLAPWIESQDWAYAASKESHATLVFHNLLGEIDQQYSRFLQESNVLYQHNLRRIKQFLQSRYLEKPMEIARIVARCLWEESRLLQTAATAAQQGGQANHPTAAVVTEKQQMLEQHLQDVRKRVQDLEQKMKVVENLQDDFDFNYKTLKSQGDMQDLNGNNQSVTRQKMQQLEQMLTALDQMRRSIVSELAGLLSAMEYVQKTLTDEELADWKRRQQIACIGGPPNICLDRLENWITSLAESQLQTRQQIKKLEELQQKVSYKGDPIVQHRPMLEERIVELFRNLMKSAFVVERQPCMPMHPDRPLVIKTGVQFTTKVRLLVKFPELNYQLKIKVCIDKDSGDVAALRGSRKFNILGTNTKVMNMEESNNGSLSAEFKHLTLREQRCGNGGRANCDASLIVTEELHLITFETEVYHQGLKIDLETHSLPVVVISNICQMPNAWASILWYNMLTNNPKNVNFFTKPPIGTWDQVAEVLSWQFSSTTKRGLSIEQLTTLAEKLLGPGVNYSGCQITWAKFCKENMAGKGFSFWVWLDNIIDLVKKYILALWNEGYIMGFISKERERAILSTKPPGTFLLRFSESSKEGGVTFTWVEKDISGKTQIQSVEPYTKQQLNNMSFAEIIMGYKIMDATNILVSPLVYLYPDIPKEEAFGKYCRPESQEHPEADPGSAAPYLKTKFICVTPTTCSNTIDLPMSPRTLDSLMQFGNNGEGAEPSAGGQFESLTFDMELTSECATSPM

As to `CCCCCCCCCC(=O)O`, the outcome in experiment [1], in experiment [2], in experiment [3], in [4], in experiment [5] and in experiment [6] was inactive. In addition, the outcome in experiment [7], in experiment [8], in experiment [9], in [10], in experiment [11] and in [12] was inactive. The call in [13], in experiment [14], in [15] and in experiment [16] was inactive.
`CCO[Si](CCCNC(N)=O)(OCC)OCC`: the call in experiment [1], in experiment [2], in [4], in [5], in experiment [6] and in [7] was inactive. Further, the molecule was called inactive in experiment [8], in [9], in experiment [10], in experiment [11], in experiment [13] and in experiment [14]. For the same molecule, the call in experiment [15] and in experiment [16] was inactive.
Take `Cc1ncc(CO)c(CO)c1O`: the result in experiment [1], in experiment [2], in [4], in [5], in [6] and in [7] was inactive. The result in [9], in experiment [10], in experiment [11], in [13], in experiment [14] and in experiment [15] was inactive. The outcome in experiment [16] was inactive.
Regarding `C[C@]12CC[C@@H]3c4ccc(O)cc4CC[C@H]3[C@@H]1CC[C@H]2O`, the molecule was classed as inactive in [1], in experiment [2], in experiment [3], in experiment [4], in experiment [6] and in experiment [8]. Further, the outcome in [9], in experiment [10], in experiment [11] and in experiment [16] was inactive. For the same molecule, the concentration at half-maximal activity (AC50) was 50 µM (active) in experiment [5]; 71.1 µM (active) in experiment [7]; 77.5 µM (active) in experiment [13]; 6.71 µM (active) in [14]; 50 µM (active) in [15].
Consider `CC(C)(O)c1ccc(CNC(=O)c2cccnc2Oc2ccc3nonc3c2)cc1`, for which the molecule was classed as inactive in [1], in experiment [2], in experiment [5], in experiment [6], in experiment [17] and in experiment [7]. Further, the outcome in [8], in experiment [9], in experiment [10], in experiment [11], in experiment [12] and in [13] was inactive. Further, the outcome in experiment [14], in experiment [18], in experiment [15] and in [16] was inactive.
